# Results filed as inconclusive are left out. Active and inactive are the calls of the source. The calls were made as follows: active = hit-call score of the fitted dose curve at least 0.9, where 1 is the maximum; inconclusive = response in the unintended direction; inactive = score below 0.9.
# How the values were obtained:
# [1] = molecular target: Nuclear receptor subfamily 1 group I member 2 (Homo sapiens) (UniProt O75469); assay: NVS_NR_hPXR: NovaScreen (NVS) Nuclear Receptor Binding Assay for human Pregnane X Receptor (PXR) (AID 2283365);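 also: a drop in FRET signal versus DMSO baseline means the compound binds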
# Nuclear receptor subfamily 1 group I member 2 (Homo sapiens), sequence (O75469 whole entry, looked up): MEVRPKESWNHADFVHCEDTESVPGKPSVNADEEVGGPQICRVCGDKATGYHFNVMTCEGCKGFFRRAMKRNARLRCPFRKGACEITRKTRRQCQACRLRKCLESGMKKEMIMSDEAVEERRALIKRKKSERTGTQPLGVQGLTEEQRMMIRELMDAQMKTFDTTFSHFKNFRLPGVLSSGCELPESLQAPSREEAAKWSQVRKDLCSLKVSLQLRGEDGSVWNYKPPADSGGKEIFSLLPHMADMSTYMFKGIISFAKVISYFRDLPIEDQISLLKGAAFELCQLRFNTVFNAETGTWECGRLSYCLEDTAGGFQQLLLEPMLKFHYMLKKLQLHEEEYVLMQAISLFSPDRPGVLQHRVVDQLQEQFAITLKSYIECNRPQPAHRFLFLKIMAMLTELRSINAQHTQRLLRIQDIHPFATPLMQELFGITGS
# Method in brief: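 Read-out: TR-FRET, human PXR, 2 h post-dosing, cell-free. Loss of signal vs DMSO taken as binding activity; 25 uM primary, concentration series secondary.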
# [2] = molecular target: human Peroxisome Proliferator-activated Receptor alpha (PPARa), PPARA (gene 5465) (UniProt Q07869); assay: NVS_NR_hPPARa: NovaScreen (NVS) Nuclear Receptor Binding Assay for human Peroxisome Proliferator-activated Receptor alpha (PPARa) (AID 2283359);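 also: activity means loss of TR-FRET signal versus DMSO baseline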
# human Peroxisome Proliferator-activated Receptor alpha (PPARa), PPARA (gene 5465), sequence (Q07869 whole entry, looked up): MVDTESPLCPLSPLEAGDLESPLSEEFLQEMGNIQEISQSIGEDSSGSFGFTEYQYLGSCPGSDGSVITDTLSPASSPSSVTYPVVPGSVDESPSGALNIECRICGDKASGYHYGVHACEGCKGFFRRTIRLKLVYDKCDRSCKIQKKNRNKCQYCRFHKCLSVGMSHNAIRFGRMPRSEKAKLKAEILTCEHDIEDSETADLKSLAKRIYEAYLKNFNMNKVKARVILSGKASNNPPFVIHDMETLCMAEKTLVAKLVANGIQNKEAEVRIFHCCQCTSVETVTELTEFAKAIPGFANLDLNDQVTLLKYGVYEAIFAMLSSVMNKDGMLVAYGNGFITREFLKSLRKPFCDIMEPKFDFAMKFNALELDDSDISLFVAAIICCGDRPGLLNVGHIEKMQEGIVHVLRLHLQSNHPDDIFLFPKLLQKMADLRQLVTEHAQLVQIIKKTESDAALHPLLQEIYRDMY
# Method in brief: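 Loss of TR-FRET binding signal relative to DMSO was measured 1 h after chemical addition to extracted receptor protein. Chemicals were first tested in duplicate at 25 uM, and actives were followed up in concentration series.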
# [3] = molecular target: human Thyroid Receptor Alpha (TRa), THRA (gene 7067) (UniProt P10827); assay: NVS_NR_hTRa_Antagonist: NovaScreen (NVS) Nuclear Receptor Binding Assay for human Thyroid Receptor Alpha Antagonism (TRa) (AID 2283362)
# human Thyroid Receptor Alpha (TRa), THRA (gene 7067), sequence (P10827 whole entry, looked up): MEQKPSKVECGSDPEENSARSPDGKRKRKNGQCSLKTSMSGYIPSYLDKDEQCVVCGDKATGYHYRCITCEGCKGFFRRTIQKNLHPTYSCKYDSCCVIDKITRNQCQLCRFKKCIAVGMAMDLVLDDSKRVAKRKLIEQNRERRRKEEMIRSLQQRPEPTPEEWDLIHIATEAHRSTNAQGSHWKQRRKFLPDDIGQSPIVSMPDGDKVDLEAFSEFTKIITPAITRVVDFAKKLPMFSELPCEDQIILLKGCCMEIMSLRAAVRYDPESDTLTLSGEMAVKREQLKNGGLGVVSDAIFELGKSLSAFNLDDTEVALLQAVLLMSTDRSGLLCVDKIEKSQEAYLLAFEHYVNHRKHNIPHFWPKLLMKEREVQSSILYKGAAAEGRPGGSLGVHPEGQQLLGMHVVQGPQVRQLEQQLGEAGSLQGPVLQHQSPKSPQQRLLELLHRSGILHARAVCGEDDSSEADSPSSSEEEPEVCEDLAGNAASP
# Method: NVS_NR_hTRa_Antagonist is a biochemical, single-readout assay that uses extracted gene-proteins in a cell-free assay. Measurements were taken 1 hour after chemical dosing in a 384-well plate.NVS_NR_hTRa_Antagonist is one of one assay component(s) measured or calculated from the NVS_NR_hTRa_Antagonist assay. It is designed to make measurements of enzyme-linked immunosorbent assay, a form of binding reporter, as detected with chemiluminescence signals by AlphaLISA immunoassay technology.Data from the assay component NVS_NR_hTRa_Antagonist was analyzed into 1 assay endpoint. This assay endpoint, NVS_NR_hTRa_Antagonist, was analyzed in the positive analysis fitting direction relative to DMSO as the negative control and baseline of activity. Using a type of binding reporter, loss-of-signal activity can be used to understand changes in the binding as they relate to the gene THRA. Furthermore, this assay endpoint can be referred to as a primary readout, because the performed assay has only produced 1 assay endpoint. To generalize the intended target to other relatable targets, this assay endpoint is annotated to the nuclear receptor intended target family, where the subfamily is non-steroidal.
# Binding assays used specific radioligands (tritiated, iodinated) with non-radioactive competitive displacement ligands in agonist or antagonist protocols (as indicated) and various reference compounds and inhibitors to titrate specific binding to receptors and transporters. Most enzyme assays (CYPs, kinases, phosphatases, proteases, HDACs) used recombinant protein and specific substrates (fluorescence mostly, some colorimetric and radioactive) and inhibitors, followed by a biochemical separation of substrate and product. All assays for the biochemical HTS were initially run in duplicate at a single concentration (10 uM for CYP450 assays and 25 uM for all others). […] Each assay was run with positive and negative controls, and concurrent controls on every plate. The follow-up (secondary) screen tested active chemical-pairs in concentration series, as well as a few additional assays not tested in the primary screen, some selected negative inactives, and several cases re-run in the concentration series for confirmatory purposes.
# [4] = molecular target: rat Androgen Receptor (AR), Ar (gene 24208) (UniProt P15207); assay: NVS_NR_rAR: NovaScreen (NVS) Nuclear Receptor Binding Assay for rat Androgen Receptor (AR) (AID 2283366)
# rat Androgen Receptor (AR), Ar (gene 24208), sequence (P15207 whole entry, looked up): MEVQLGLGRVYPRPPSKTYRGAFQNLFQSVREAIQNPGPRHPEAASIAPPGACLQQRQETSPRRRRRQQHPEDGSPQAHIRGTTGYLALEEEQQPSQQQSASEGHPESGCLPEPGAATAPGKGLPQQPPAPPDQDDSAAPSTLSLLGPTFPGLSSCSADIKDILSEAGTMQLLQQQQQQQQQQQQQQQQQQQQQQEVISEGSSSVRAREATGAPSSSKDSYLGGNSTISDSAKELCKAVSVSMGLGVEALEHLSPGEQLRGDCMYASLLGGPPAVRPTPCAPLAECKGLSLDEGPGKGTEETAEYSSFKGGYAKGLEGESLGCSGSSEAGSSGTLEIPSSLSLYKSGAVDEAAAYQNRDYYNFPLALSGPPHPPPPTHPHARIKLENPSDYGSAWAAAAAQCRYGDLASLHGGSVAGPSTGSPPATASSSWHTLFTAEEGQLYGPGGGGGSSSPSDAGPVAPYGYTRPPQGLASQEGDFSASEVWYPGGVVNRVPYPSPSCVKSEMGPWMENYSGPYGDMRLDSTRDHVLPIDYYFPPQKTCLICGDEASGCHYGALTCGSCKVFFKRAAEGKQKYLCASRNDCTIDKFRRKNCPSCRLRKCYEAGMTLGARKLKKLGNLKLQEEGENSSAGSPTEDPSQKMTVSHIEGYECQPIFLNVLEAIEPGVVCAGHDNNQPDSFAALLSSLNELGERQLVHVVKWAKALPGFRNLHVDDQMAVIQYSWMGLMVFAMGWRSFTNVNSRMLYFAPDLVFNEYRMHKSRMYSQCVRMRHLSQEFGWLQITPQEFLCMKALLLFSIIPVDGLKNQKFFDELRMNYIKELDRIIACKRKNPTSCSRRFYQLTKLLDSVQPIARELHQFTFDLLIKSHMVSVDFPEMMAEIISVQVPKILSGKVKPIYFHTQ
# Method in brief: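 Actives from a duplicate single-concentration (25 uM) primary run went on to concentration series. Displacement of radioligand was counted by filtration and scintillation, 18 h post-dose, using prostate extracts from testosterone-pretreated rats, with DMSO as baseline.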
# [5] = molecular target: Peroxisome proliferator-activated receptor gamma (Homo sapiens) (UniProt P37231); assay: NVS_NR_hPPARg: NovaScreen (NVS) Nuclear Receptor Binding Assay for human Peroxisome Proliferator-activated Receptor gamma (PPARg) (AID 2283370)
# Peroxisome proliferator-activated receptor gamma (Homo sapiens), sequence (P37231 whole entry, looked up): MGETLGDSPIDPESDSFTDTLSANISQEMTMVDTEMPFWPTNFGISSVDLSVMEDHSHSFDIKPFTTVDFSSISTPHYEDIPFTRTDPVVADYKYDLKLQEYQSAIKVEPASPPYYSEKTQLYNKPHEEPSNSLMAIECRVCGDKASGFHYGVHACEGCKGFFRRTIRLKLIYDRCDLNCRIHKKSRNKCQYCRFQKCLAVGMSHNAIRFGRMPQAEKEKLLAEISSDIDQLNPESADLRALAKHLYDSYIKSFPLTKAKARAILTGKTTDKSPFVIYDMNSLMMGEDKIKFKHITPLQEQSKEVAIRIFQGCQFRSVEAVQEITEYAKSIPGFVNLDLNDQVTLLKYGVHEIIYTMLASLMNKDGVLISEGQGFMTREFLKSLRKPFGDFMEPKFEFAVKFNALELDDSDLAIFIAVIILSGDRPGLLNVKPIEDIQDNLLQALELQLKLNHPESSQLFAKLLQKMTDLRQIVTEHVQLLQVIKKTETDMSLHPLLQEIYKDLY
# Method in brief: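 Extracted receptor protein, cell-free; compound incubated 2 h then fluorescence polarization read. Baseline: DMSO. Actives from 25 uM duplicate screen re-run across concentrations.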
# [6] = molecular target: Retinoic acid receptor alpha (Homo sapiens) (UniProt P10276); assay: NVS_NR_hRARa_Agonist: NovaScreen (NVS) Nuclear Receptor Binding Assay for human Retinoic Acid Alpha Receptor Agonism (RAR) (AID 2283361)
# Retinoic acid receptor alpha (Homo sapiens), sequence (P10276 whole entry, looked up): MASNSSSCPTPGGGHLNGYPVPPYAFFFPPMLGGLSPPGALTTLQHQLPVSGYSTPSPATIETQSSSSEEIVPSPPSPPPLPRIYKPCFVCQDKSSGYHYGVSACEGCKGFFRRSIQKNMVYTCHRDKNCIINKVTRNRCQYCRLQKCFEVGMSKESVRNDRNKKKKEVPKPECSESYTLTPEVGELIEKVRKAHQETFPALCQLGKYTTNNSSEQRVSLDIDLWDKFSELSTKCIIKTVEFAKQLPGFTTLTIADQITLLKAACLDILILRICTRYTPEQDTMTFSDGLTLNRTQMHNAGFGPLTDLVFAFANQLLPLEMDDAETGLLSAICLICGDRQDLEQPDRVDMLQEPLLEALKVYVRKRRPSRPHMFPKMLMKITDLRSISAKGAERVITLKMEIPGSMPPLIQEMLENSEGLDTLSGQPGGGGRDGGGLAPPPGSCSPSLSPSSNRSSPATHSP
# Method in brief: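 Agonist-mode TR-FRET binding format using extracted protein, measured at 2 h post-dosing. Initial duplicate single-point screen at 25 uM preceded concentration series for actives; activity was normalized to DMSO baseline.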
# [7] = test system: guinea pig Dopamine Transporter (DAT), gene 100714898; assay: NVS_TR_gDAT: NovaScreen (NVS) Transporter Assay for guinea pig Dopamine Transporter (DAT) (AID 2283369);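 also: active compounds lower bound radioligand signal relative to DMSO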
# Method in brief: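 Primary pass: duplicate wells at 25 uM, threshold e.g. 30% inhibition. Follow-up: singleton concentration-response, highest 50 uM. Radioligand binding on guinea pig striatal membranes, 2 h, filtration scintillation detection.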
# [8] = molecular target: human Dopamine Transporter (DAT), SLC6A3 (gene 6531) (UniProt Q01959); assay: NVS_TR_hDAT: NovaScreen (NVS) Transporter Assay for human Dopamine Transporter (DAT) (AID 2283374);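 also: activity means loss of bound radioligand signal relative to DMSO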
# human Dopamine Transporter (DAT), SLC6A3 (gene 6531), sequence (Q01959 whole entry, looked up): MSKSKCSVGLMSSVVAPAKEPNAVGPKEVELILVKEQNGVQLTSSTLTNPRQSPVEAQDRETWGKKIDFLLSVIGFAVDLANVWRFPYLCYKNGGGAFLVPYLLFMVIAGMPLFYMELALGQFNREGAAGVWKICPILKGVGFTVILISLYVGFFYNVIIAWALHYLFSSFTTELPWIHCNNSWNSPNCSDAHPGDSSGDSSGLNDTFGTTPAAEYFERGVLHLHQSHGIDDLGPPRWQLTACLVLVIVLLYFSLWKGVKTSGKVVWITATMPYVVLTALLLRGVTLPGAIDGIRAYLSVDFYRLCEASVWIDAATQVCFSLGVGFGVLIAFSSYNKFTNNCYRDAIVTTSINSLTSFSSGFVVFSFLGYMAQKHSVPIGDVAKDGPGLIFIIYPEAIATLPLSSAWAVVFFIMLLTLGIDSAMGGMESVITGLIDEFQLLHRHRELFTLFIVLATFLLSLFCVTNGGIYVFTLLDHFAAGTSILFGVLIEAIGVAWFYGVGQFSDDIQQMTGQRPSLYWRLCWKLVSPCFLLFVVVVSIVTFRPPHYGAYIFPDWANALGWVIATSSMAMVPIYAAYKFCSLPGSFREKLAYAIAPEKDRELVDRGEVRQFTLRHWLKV
# Method in brief: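 Duplicate single-point screening at 25 uM preceded concentration-series follow-up of actives. Binding was measured by competitive displacement of a radioligand from DAT protein, filter-counted by scintillation 1 h after dosing. Decrease relative to DMSO taken as activity.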
compound,measurement,setting,value
O=C(NC(=O)c1c(F)cccc1F)Nc1cc(Cl)c(OC(F)(F)C(F)C(F)(F)F)cc1Cl (stereo unspecified),outcome,[1],inactive
O=C(CBr)c1ccc(O)cc1,outcome,[1],inactive
N#Cc1cccnc1,outcome,[2],inactive
Cc1cc(Cl)ccc1O,outcome,[2],inactive
CC(O)(CS(=O)(=O)c1ccc(F)cc1)C(=O)Nc1ccc(C#N)c(C(F)(F)F)c1 (stereo unspecified),outcome,[1],inactive
CCOc1cc(C=O)ccc1O,outcome,[3],inactive
O=C1c2ccccc2C(=O)C1C(=O)C(c1ccccc1)c1ccc(Cl)cc1 (stereo unspecified),outcome,[2],inactive
same,AC50,[4],4.96 µM (active)
same,AC50,[5],16.2 µM (active)
CCOP(=S)(OCC)O/N=C(\C#N)c1ccccc1,outcome,[1],inactive
Clc1cccc(Cl)c1Cl,outcome,[1],inactive
Nc1c(Oc2ccccc2)cc(O)c2c1C(=O)c1ccccc1C2=O,outcome,[4],inactive
COc1nn(C(=O)NS(=O)(=O)c2ccccc2OC(F)(F)F)c(=O)n1C,AC50,[1],23.4 µM (active)
C=CC(Cl)CCl (stereo unspecified),AC50,[1],5.06 µM (active)
Nc1ccc(N)cc1,AC50,[3],31.7 µM (active)
same,AC50,[1],25 µM (active)
N#CCC#N,outcome,[2],inactive
same,outcome,[1],inactive
Oc1cc(Cl)c(Cl)cc1Cl,outcome,[2],inactive
same,outcome,[5],inactive
O=C(CCl)Nc1ccccc1,outcome,[1],inactive
same,outcome,[5],inactive
COc1ccc(N)cc1,outcome,[1],inactive
O=C(O)C1(c2ccc3c(c2)OC[C@H](Cc2ccc(-c4ccccc4)cc2)[C@H]3O)CCCC1,outcome,[6],inactive
N#CCCC(Br)(C#N)CBr (stereo unspecified),outcome,[2],inactive
same,AC50,[7],7.56 µM (active)
O=C(N[C@H]1CN2CCC1CC2)c1ccc2c(c1)OCCO2,outcome,[6],inactive
O=c1[nH]c(=O)n(Cl)c(=O)n1Cl,outcome,[1],inactive
CCCCCCCCCCCCc1cccc(S(=O)(=O)O)c1,AC50,[2],9.25 µM (active)
same,AC50,[1],26.6 µM (active)
same,AC50,[8],32.9 µM (active)
